Assay outcomes from PubChem.
SW480 rereplic: A quantitative high throughput screen for small molecules that induce DNA re-replication in SW480 colon adenocarcinoma cells. SW480 DNA re-replication, Hoechst DNA content imaging, 48 h. Potency, µM (top dose mostly 46.1 µM), inactives show top-dose re-replication activation, usual class: activators. 1.8% of 340,000 active. AID 624297, 2012; also: potency is read from the fitted curve at half-maximal effect; % of control where 0% means no effect; nearly all actives have a fitted effect of over 55% in size
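Quantitative HTS format with DMSO vehicle controls; 48 hr drug incubation at 37 C, then 40 min Hoechst staining and scanning imager measurement at 405 nm excitation.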
KB-3-1 cytotox: qHTS assay for MDR1-selective chemotherapeutics: Primary screen using the parental adenocarcinoma cell KB-3-1; KB-3-1 viability, CellTiter-Glo ATP luminescence, 72 h; Potency, µM (series often up to 46.1 µM), usual class: cytotoxic; 1.4% of 400,000 active; also: potency is read from the fitted curve at half-maximal effect; % is scaled to controls: 0 for no effect and ±100 for the full control effect; nearly all actives have a fitted effect of over 60% in size
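Viability of parental KB-3-1 cells, measured by CellTiter-Glo luminescence, followed a 72 h incubation at 37 °C with pinned compounds in phenol-red-free DMEM containing 10% FBS.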
KB-V1 MDR tox: qHTS assay for MDR1-selective chemotherapeutics: Primary screen using the drug-selected MDR subline cells KB-V1; KB-V1 MDR cells viability, CellTiter-Glo, 72 h; Potency, µM (titrated, usually from 46.1 µM), usual class: cytotoxic; 3.4% of 400,000 active; also: potency is read from the fitted curve at half-maximal effect; % is scaled to controls: 0 for no effect and ±100 for the full control effect; nearly all actives have a fitted effect of over 60% in size
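KB-V1 MDR subline cells in DMEM (phenol-red free, 10% FBS) exposed to compounds in qHTS concentration series for 72 h at 37 degrees C. Viability read by CellTiter-Glo luminescence; concentration-effect curves fitted after normalization and correction.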
S-ASM inh: Inhibitors of Secretory Acid Sphingomyelinase (S-ASM): qHTS | Sphingomyelin phosphodiesterase (Homo sapiens), P17405 | placental ASM, HMU-PC fluorogenic substrate, 60 min | Potency, µM (series often up to 57.5 µM), without a hit: top-dose activity change, negative = inhibition, most hits filed as inhibitors | 0.006% of 340,000 active | AID 504937, 2011; also: potency is read from the fitted curve at half-maximal effect
Target sequence (P17405 47-631 limits assumed): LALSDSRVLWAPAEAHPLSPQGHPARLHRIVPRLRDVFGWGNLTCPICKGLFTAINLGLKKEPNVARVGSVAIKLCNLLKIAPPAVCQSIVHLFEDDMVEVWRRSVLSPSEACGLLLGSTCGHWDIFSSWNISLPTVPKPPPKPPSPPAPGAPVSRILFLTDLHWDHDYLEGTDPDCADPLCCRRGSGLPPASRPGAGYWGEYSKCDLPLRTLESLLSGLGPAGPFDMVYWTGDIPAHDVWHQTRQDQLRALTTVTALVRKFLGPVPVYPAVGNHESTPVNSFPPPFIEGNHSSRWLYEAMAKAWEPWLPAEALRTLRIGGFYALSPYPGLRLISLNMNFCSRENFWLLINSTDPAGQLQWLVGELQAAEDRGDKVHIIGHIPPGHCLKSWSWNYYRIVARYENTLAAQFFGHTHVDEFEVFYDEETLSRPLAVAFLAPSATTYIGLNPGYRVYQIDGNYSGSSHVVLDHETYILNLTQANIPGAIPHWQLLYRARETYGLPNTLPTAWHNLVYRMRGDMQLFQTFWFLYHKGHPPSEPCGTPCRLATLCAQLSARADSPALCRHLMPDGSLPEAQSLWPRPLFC
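Fluorogenic HMU-PC substrate (9 uM final) is turned over by placental ASM in 60 min at 37 C after a 10 min compound preincubation. Reaction ended by alkaline stop (pH 10), with fluorescence read at 386/447 nm.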
MCF10A rerep: A quantitative high throughput screen for small molecules that induce DNA re-replication in MCF 10a normal breast cells; MCF 10A DNA re-replication, Hoechst nuclear intensity, 48 h; Potency, µM (doses to about 46.1 µM), for inactives: top-dose activity, positive = re-replication, actives largely listed as activators; 2.9% of 350,000 active; AID 624296, 2012; also: potency is read from the fitted curve at half-maximal effect; % of control where 0% means no effect; nearly all actives have a fitted effect of over 50% in size
Giardia kill: Small Molecules that selectively kill Giardia lamblia: qHTS. 0.15% of 340,000 active. AID 540267, 2011. activity change, % at 7.66 µM, hits read low. Giardia lamblia trophozoite viability; in the data active = activity change below about -80%; inconclusive = between about -30% and that limit;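 also: parasites exposed to compound for two days anaerobically before the ATP read; % is scaled to controls: 0 for no effect and ±100 for the full control effect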
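Trophozoites 100 cells/well + cpd; 48 hrs, 37 deg C, anaerobic. ATPLite 1-Step added, 15-30 min RT, luminescence read (ATP-based viability).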
* = called active by the depositor; i = inactive; ? = inconclusive; / = no result given; [ ] = another dose, or the depositor's remark. An excerpt weighted towards active compounds, which were near 6.9% of everything screened. Unless noted, calls follow the shape of the dose curve; as a rule, active = well fitted curve in the direction sought with a large enough effect; inconclusive = small, poorly fitted or top-dose-only effect, or another doubt; inactive = no such curve, though single readings can be large; an effect the other way counts as inactive or inconclusive.

SMILES	SW480 rereplic	KB-3-1 cytotox	KB-V1 MDR tox	S-ASM inh	MCF10A rerep	Giardia kill
S=C(Nc1ccccc1Cl)N1CCN(c2ccccn2)CC1	-5%	i	i	1%	2%	-2
CN(C)S(=O)(=O)c1cccc(NC(=O)c2cccc(S(=O)(=O)N3CCCCCC3)c2)c1	4%	?	?	-1%	?	-19
O=C(c1ccco1)N1CCN(c2nnc(-c3ccccc3)c3ccccc23)CC1	-2%	i	16µM*	3%	-4%	9
COc1nn(C(C)C(=O)N2N=C(C(F)F)CC2(O)C(F)F)cc1[N+](=O)[O-] (centres undefined)	-10%	i	i	-2%	10%	-82*
O=Cc1ccc2ccc3cccnc3c2n1	21µM*	i	i	2%	?	-12
COc1cccc2c3cccc(OC)c3c3[nH]cnc3c12	?	?	?	0%	21µM*	-27
Cc1c2cnn(CC(=O)N3CCN(c4ccccc4)CC3)c(=O)c2c(C)n1Cc1ccc(F)cc1	/	i	i	/	/	/
CCOC(=O)/C(C#N)=C1/C=CN(c2ccccc2)C=N1	-3%	i	i	-1%	9%	-8
COc1ccc(NC(=O)CSc2nc3sc(C)cc3c(=O)n2C)c(OC)c1	-2%	i	8.2µM*	-8%	3%	-12
CCn1cnc2c([N+](=O)[O-])c(NS(=O)(=O)c3ccc(C)cc3)ccc21	-4%	i	i	0%	-4%	-88*
CCC(C)N(C(=O)CSc1ncnc2sccc12)C1CCS(=O)(=O)C1 (centres undefined)	0%	i	i	4%	-2%	2
Cc1cc2nc3c(=O)[nH]c(=O)nc-3n(C[C@H](O)[C@H](O)[C@H](O)COP(=O)(O)OP(=O)(O)OC[C@H]3O[C@@H](n4cnc5c(N)ncnc54)[C@H](O)[C@@H]3O)c2cc1C	-9%	/	/	/	-1%	/
CCCc1c(-c2ccccc2F)ncn1CCc1ccccc1OC	/	?	16µM*	/	/	/
COc1ccc(-c2ccc(F)cc2)cc1[C@H]1[C@H]2C=CC[C@@H](C)[C@@H]2C(=O)N1Cc1ccccc1	-7%[9.22 µM]	?	?	-9%	21µM*	7
Cc1cccc(-n2ncc3c(Nc4c(C)cc(C)cc4C)ncnc32)c1	/	9.2µM*	?	/	/	/
CCn1c(COc2ccccc2)nnc1SCC(=O)Nc1cc(C)ccc1OC	-1%	i	15µM*	1%	-2%	-1
COc1ccc(CCNC(=O)c2cccc(C(=O)NCCc3ccc(OC)cc3)n2)cc1	-3%	i	18µM*	-9%	13%	-10
CC1Cc2ccccc2N1C(=O)CSc1nnc(Cn2nnc3ccccc32)n1C (centres undefined)	-2%	i	18µM*	-1%	4%	-7
Nc1c(C(=O)N2CCOCC2)sc2nc3c(cc12)CCCC3	2%	i	i	261%	-7%	-27
Cc1ccccc1/C=N/Nc1nc2ccccc2[nH]1	1%	i	i	-2%	?	6
Cc1c(Cl)cccc1NC(=S)NCCc1ccc(F)cc1	-1%	i	?	-1%	10%	15
CN(Cc1nc2ccccc2c(=O)[nH]1)C(=O)COc1ccccc1Cc1ccccc1	4%	i	i	-11%	21µM*	0
O=C(CCC1CCCCC1)NC1CCCCC1	-3%	i	i	1%	3%	9
CN(C)Cc1nc2c(c(=O)[nH]1)C1(CCCCC1)Cc1ccccc1-2	11%	i	i	-1%	?	13
COc1cccc(NC(=O)CN(C)S(=O)(=O)c2cccs2)c1	/	i	i	/	/	/
SMILES	SW480 rereplic	KB-3-1 cytotox	KB-V1 MDR tox	S-ASM inh	MCF10A rerep	Giardia kill
Cc1nc([N+](=O)[O-])cn1CC(=O)c1ccc2c(c1)OCCO2	/	i	i	/	/	/
CCC1=Nc2cc(C(=O)NCCN(CC)CC)ccc2Sc2ccccc21	/	i	i	/	/	/
COc1ccc(S(=O)(=O)N(CCc2ccccc2)CC(=O)NCc2ccccc2)cc1	/	i	i	/	/	/
COc1ccc(NC(=O)CCN(c2ccc(OC)cc2)S(=O)(=O)c2ccc(C)c(C)c2)cc1	8%	i	8.2µM*	-9%	9%	-22
O=S(=O)(NCC(Nc1ccc(Cl)cc1)c1ccccc1)c1ccc(Cl)cc1 (centres undefined)	?	?	?	-15%	3.3µM*	26
CC(=O)N1CCC2(CC1)OC(=O)C(C)=C2C(=O)Nc1cc(C)ccc1C	/	i	?	/	/	/
CCN(C(=O)Cn1cnc2onc(-c3ccc(F)cc3)c2c1=O)c1ccc(OC)cc1	/	i	i	/	/	/
COc1ccc2ccc3cccc[n+]3c2c1	?	13µM*	i	i	?	1
O=C(c1ccc([N+](=O)[O-])o1)N1CCN(c2nc3c(F)cc(F)cc3s2)CC1	?	i	?	-9%	?	?
COc1cc(Nc2nc3ccccc3nc2NS(=O)(=O)c2ccc([N+](=O)[O-])cc2)cc(OC)c1OC	?	i	?	-19%	22%	-6
COc1ccc(-c2oc3cccnc3c2/C=C/c2ccc(OC)c(OC)c2)cc1	1.6µM*	i	i	i	?	-19
O=C1CN(C(=O)c2ccc(S(=O)(=O)N3CCCC3)cc2)C(c2ccccc2)c2cc(Cl)ccc2N1 (centres undefined)	/	i	i	/	/	/
CCC1(OC(=O)CN(C)C)C(=O)OCc2c1cc1n(c2=O)Cc2cc3c(N)cccc3nc2-1 (centres undefined)	?	?	2.9µM*	3%	18%	10
CN(C)CCNc1ccc(CO)c2oc3ccc(O)cc3c(=O)c12	?	16µM*	i	-1%	27%	-14
COc1cc(-c2ccc3ncnc(NCc4cccs4)c3c2)cc(OC)c1OC	/	i	i	/	/	/
O=c1[nH]c2ccccc2n2c(C(F)(F)F)nnc12	-4%	i	i	-3%	0%	7
CCOc1cc(C(=O)Nc2ccc3c(c2)OCO3)ccc1OC(F)F	-11%	i	21µM*	-1%	-2%	-3
COCCCNC(=S)Nc1cc2oc3ccccc3c2cc1OC	12µM*	?	?	-4%	9.2µM*	5
C(=N\Nc1nc2ccccc2[nH]1)/c1ccccc1	-1%	i	?	-1%	3%	28
CCOc1cc(/C=C2\CCn3c2nc2cc(Cl)ccc2c3=O)ccc1O	10µM*	i	i	409%	13µM*	20
